Laboratory results reported in the supplement of paper PMC10849652.
Of roughly 7,900 targets only a part is listed; those with a hit were picked by preference. About 0.6% of all pairs of compound and target were hits. A number with no mark means an inactive call.

Key:
Test in all cases: log2 fold change, soluble protein after heating vs DMSO (PISA); higher = thermal stabilisation; K562 cells, 10 uM, 30 min; active = over 0.2 and 3.5 SD of the protein, either way, in both replicates (recomputed)
saracatinib = compound: CN1CCN(CCOc2cc(OC3CCOCC3)c3c(Nc4c(Cl)ccc5c4OCO5)ncnc3c2)CC1 [saracatinib]
Procedure, shortened: (§1)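 Aliquots of K562 cells (2×10^6 cells/mL) treated with 10 μM compound for 30 min were heated for 3 min over 48°C-58°C. After pooling and extraction in PBS with 0.5% NP-40 at 4°C, soluble protein from a 21,000xg, 90 min spin was quantified by TMTpro 16plex LC-MS/MS with channel sums equalised. Thermal stability is expressed against control samples, from duplicates, as a log2 fold change.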

sotrastaurin = compound: CN1CCN(c2nc(C3=C(c4c[nH]c5ccccc45)C(=O)NC3=O)c3ccccc3n2)CC1 [sotrastaurin]
Procedure, shortened: as §1

alvocidib = compound: CN1CC[C@H](c2c(O)cc(O)c3c(=O)cc(-c4ccccc4Cl)oc23)[C@H](O)C1 [alvocidib]
Procedure, shortened: as §1

Tubastatin A = compound: CN1CCc2c(c3ccccc3n2Cc2ccc(C(=O)NO)cc2)C1 [Tubastatin A]
Procedure, shortened: as §1

[1] = compound: CNC(=O)C1=CC=CC=C1NC2=NC(=NC=C2Cl)NC3=C(C=C(C=C3)N4CCOCC4)OC
Procedure, shortened: as §1

defactinib = compound: CNC(=O)c1ccc(Nc2ncc(C(F)(F)F)c(NCc3nccnc3N(C)S(C)(=O)=O)n2)cc1 [defactinib]
Procedure, shortened: as §1

rucaparib = compound: CNCc1ccc(-c2[nH]c3cc(F)cc4c3c2CCNC4=O)cc1 [rucaparib]
Procedure, shortened: as §1

[2] = compound: CNc1nc(-c2ccc3c(N)n[nH]c3c2)cc(N2C[C@@H](C(=O)NC3CCCCC3)CC[C@H]2C)n1
Procedure, shortened: as §1

encorafenib = compound: COC(=O)N[C@@H](C)CNc1nccc(-c2cn(C(C)C)nc2-c2cc(Cl)cc(NS(C)(=O)=O)c2F)n1 [encorafenib]
Procedure, shortened: as §1

[3] = compound: COC(=O)[C@H](CCSC)NC(=O)C1=C(C=C(C=C1)NC[C@H](CS)N)C2=CC=CC=C2
Procedure, shortened: as §1

[4] = compound: COC1=CC=C(C=C1)CN2C=CC3=C2C=C(C=C3)C(=O)NO
Procedure, shortened: as §1

filanesib = compound: CON(C)C(=O)N1N=C(c2cc(F)ccc2F)S[C@@]1(CCCN)c1ccccc1 [filanesib]
Procedure, shortened: as §1

zotarolimus = compound: CO[C@H]1C[C@@H]2CC[C@@H](C)[C@@](O)(O2)C(=O)C(=O)N2CCCC[C@H]2C(=O)O[C@H]([C@H](C)C[C@@H]2CC[C@H](n3cnnn3)[C@H](OC)C2)CC(=O)[C@H](C)/C=C(\C)[C@@H](O)[C@@H](OC)C(=O)[C@H](C)C[C@H](C)/C=C/C=C/C=C/1C [zotarolimus]
Procedure, shortened: as §1

idasanutlin = compound: COc1cc(C(=O)O)ccc1NC(=O)[C@@H]1N[C@@H](CC(C)(C)C)[C@](C#N)(c2ccc(Cl)cc2F)[C@H]1c1cccc(Cl)c1F [idasanutlin]
Procedure, shortened: as §1

alisertib = compound: COc1cc(Nc2ncc3c(n2)-c2ccc(Cl)cc2C(c2c(F)cccc2OC)=NC3)ccc1C(=O)O [alisertib]
Procedure, shortened: as §1

[5] = compound: COc1cc2nc(-c3cc(F)ccc3O)nc(N[C@@H]3CNC[C@H]3C(C)(C)O)c2cc1OC
Procedure, shortened: as §1

gefitinib = compound: COc1cc2ncnc(Nc3ccc(F)c(Cl)c3)c2cc1OCCCN1CCOCC1 [gefitinib]
Procedure, shortened: as §1

[6] = compound: COc1cccc2cc(-c3nc([C@H]4CC[C@H](C(=O)O)CC4)n4ncnc(N)c34)[nH]c12
Procedure, shortened: as §1

lapatinib = compound: CS(=O)(=O)CCNCc1ccc(-c2ccc3ncnc(Nc4ccc(OCc5cccc(F)c5)c(Cl)c4)c3c2)o1 [lapatinib]
Procedure, shortened: as §1

pictilisib = compound: CS(=O)(=O)N1CCN(Cc2cc3nc(-c4cccc5[nH]ncc45)nc(N4CCOCC4)c3s2)CC1 [pictilisib]
Procedure, shortened: as §1

UniProt Q15126, sequence (Q15126 whole entry, looked up): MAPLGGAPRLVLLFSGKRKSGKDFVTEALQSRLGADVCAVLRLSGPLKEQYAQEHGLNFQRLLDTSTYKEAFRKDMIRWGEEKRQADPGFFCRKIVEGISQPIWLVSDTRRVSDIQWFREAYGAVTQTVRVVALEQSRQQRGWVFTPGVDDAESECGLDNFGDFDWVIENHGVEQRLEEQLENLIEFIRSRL
UniProt Q08752, sequence (Q08752 whole entry, looked up): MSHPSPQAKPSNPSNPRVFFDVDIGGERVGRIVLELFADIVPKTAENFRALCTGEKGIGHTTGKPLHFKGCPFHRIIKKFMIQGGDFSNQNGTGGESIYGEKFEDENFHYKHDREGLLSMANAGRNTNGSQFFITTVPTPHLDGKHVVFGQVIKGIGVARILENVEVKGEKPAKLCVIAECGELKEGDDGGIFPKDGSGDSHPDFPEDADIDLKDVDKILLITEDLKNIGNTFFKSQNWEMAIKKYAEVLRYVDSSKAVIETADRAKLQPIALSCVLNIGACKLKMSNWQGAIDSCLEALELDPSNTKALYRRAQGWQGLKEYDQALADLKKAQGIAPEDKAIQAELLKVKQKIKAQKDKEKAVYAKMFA
UniProt Q6GMV3, sequence (Q6GMV3 whole entry, looked up): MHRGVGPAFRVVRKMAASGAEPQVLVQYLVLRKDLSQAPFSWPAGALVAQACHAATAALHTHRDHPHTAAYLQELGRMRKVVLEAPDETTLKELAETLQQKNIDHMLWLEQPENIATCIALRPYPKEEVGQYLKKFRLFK
UniProt Q8N5Y8, sequence (Q8N5Y8 whole entry, looked up): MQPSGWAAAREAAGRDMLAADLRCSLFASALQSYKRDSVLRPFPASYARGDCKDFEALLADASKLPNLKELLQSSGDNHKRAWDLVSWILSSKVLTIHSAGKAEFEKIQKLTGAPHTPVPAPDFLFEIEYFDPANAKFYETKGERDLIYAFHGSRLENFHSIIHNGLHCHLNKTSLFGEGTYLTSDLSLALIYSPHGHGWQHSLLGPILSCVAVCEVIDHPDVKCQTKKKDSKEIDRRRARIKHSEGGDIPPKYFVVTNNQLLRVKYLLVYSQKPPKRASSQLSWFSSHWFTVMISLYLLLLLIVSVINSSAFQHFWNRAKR
UniProt O94806, sequence (O94806 whole entry, looked up): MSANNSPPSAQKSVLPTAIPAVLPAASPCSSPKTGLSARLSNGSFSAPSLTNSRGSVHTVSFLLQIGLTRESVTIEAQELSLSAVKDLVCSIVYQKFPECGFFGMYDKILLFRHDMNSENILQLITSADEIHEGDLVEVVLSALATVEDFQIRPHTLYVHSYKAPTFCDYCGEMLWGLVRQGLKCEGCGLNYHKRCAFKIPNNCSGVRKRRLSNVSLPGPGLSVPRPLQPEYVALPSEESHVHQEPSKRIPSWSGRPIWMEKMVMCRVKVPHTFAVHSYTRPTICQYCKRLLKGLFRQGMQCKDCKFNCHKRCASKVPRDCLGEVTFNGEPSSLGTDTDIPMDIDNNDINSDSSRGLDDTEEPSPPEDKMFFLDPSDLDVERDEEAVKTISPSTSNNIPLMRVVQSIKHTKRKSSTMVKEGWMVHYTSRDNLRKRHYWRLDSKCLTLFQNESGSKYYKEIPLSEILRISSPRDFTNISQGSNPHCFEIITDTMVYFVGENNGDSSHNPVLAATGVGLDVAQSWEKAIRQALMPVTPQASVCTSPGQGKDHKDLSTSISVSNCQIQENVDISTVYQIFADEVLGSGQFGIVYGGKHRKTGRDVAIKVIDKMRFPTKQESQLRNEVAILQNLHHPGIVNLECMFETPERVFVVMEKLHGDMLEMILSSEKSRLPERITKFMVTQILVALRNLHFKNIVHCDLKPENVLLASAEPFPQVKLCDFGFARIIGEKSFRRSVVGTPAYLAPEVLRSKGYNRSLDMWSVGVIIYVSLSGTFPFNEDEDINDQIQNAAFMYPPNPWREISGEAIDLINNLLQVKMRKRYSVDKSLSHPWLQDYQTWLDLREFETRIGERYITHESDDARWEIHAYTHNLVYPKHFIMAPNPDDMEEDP
UniProt Q93096, sequence (Q93096 whole entry, looked up): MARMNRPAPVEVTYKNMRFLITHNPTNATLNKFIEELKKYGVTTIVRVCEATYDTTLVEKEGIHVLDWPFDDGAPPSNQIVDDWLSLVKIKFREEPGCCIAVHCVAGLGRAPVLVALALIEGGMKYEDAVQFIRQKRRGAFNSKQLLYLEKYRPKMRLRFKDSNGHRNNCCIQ
UniProt Q16537, sequence (Q16537 whole entry, looked up): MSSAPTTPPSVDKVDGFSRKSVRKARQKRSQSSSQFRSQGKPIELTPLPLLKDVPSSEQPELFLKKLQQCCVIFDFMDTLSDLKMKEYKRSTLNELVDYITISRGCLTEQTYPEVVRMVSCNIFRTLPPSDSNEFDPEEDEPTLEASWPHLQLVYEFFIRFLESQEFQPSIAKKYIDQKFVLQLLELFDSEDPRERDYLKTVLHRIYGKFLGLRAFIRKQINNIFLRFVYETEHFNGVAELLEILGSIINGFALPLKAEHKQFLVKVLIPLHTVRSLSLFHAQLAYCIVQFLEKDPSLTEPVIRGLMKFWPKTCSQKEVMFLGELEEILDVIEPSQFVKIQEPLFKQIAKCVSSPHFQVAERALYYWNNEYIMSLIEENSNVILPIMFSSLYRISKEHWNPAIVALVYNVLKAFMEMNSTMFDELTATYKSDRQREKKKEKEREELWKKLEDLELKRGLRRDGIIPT
UniProt O43924, sequence (O43924 whole entry, looked up): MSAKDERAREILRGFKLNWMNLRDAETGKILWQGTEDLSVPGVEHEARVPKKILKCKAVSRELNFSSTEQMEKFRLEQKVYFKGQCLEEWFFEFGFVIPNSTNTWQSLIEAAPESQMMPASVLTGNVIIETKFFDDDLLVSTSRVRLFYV
UniProt Q15366, sequence (Q15366 whole entry, looked up): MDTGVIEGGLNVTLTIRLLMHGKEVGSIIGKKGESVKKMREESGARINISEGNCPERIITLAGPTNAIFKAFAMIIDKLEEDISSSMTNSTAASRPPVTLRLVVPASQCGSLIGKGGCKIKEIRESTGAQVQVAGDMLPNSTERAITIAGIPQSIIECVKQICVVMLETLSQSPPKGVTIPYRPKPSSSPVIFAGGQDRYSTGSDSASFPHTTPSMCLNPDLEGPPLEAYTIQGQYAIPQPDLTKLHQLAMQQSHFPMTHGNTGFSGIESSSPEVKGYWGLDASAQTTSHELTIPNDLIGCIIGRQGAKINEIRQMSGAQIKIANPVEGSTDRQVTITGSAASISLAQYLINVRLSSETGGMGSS
UniProt Q96HA1, sequence (Q96HA1 whole entry, looked up): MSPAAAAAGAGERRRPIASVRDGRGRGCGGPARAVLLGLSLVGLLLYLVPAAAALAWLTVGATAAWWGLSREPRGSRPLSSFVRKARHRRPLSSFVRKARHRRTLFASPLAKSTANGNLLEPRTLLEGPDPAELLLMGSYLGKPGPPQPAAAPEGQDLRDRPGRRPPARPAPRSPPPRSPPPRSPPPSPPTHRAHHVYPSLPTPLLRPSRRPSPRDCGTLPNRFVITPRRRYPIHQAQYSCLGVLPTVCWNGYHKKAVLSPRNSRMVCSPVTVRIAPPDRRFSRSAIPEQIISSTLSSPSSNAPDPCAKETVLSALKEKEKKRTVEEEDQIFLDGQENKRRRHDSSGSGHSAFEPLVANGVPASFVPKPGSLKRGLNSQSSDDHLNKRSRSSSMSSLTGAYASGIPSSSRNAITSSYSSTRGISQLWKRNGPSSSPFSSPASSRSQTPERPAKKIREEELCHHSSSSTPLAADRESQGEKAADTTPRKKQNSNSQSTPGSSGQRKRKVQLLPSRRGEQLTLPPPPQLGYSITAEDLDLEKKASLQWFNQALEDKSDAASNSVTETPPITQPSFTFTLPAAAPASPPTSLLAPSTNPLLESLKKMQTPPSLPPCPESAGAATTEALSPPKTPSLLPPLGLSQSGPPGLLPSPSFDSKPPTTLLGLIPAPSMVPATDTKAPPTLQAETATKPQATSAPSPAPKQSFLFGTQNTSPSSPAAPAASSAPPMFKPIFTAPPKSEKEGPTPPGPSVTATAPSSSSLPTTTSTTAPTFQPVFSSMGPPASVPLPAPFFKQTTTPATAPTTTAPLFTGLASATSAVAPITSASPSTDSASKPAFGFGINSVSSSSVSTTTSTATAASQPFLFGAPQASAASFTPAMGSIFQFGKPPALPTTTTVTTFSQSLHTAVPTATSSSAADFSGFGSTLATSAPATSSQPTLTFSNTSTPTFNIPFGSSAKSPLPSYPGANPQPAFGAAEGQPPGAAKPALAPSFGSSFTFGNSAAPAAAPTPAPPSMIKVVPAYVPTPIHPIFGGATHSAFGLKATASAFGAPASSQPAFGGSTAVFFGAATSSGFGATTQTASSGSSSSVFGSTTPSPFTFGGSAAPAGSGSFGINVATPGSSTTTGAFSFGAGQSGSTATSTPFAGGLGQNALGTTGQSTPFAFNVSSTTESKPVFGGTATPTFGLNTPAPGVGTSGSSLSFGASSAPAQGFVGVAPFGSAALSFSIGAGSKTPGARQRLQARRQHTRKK
UniProt Q96PU8, sequence (Q96PU8 whole entry, looked up): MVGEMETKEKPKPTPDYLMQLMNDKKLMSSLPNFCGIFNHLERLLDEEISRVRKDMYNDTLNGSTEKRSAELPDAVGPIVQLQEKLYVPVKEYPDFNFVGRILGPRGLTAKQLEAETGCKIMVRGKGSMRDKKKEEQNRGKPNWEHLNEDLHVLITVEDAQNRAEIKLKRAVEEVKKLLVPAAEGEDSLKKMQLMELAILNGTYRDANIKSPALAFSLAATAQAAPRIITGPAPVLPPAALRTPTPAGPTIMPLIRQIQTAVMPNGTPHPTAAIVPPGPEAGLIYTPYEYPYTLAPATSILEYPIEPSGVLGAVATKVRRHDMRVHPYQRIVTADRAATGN

Target	log2 fold change (saracatinib)	log2 fold change (sotrastaurin)	log2 fold change (alvocidib)	log2 fold change (Tubastatin A)	log2 fold change [1]	log2 fold change (defactinib)	log2 fold change (rucaparib)	log2 fold change [2]	log2 fold change (encorafenib)	log2 fold change [3]	log2 fold change [4]	log2 fold change (filanesib)	log2 fold change (zotarolimus)	log2 fold change (idasanutlin)	log2 fold change (alisertib)	log2 fold change [5]	log2 fold change (gefitinib)	log2 fold change [6]	log2 fold change (lapatinib)	log2 fold change (pictilisib)
PCBP2 isoform 3 (UniProt Q15366)	-0.023	-0.084	-0.148	0.025	-0.032	-0.187	0.041	0.013	0.075	-0.058	0.138	-0.031	0.048	-0.064	0.012	-0.092	0.011	0.002	0.003	-0.013
PMVK (UniProt Q15126)	-0.021	-0.003	-0.032	0.229	-0.051	0.02		-0.039		-0.368		0.198	0.083	0.064	0.047		-0.189	-0.144		0.073
PTRHD1 (UniProt Q6GMV3)	-0.057	0.061	-0.062	0.052	0.025	0	-0.015	-0.022	-0.064	0.003	-0.051	0.065	-0.008	0.042	-0.103	-0.025	0.085	0.068	-0.061	0.02
POM121 (UniProt Q96HA1)	-0.043	-0.024	0.023	0.083	0.126	0.045	0.069	0	0.075	-0.002	-0.03	0.055	-0.018	0.146		-0.027	-0.002		-0.01	0.003
PPP2R5E (UniProt Q16537)	-0.077	0.012	-0.069	0.005	0.083	-0.025	-0.008	0.074	0.021	-0.017	-0.044	-0.056	-0.009	-0.191	-0.024	0.205	0.002	0.033	-0.024	-0.118
QKI (UniProt Q96PU8)	-0.004	-0.001	-0.106	0.062	-0.044	-0.23 (active)	-0.006	-0.036	-0.036	0.004	-0.004	-0.004	-0.026	-0.032	-0.077	-0.079	0.019	0.011	-0.007	-0.032
PHKA1 (UniProt P46020)	-0.12	0.058	-0.073	-0.256	0.101		-0.283	0.027	-0.295		0.046	0.076	-0.024	-0.518 (active)	-0.223	0.265	-0.017	0.034	-0.109	0.049
PTP4A1 (UniProt Q93096)	-0.058	0.061	-0.34 (active)	0.036	0.02	-0.447 (active)	-0.038	0.04	-0.027	0.029	0.009	-0.088	0.05	0.089	-0.129	-0.267 (active)	0.033	0.04	0.024	0.068
PRKD3 (UniProt O94806)	0.023	-0.31	0.066		-0.335	-0.068		0.002		-0.058	-0.062	-0.002	0.084	0.171	-0.039			0.149		0.255
POGZ (UniProt Q7Z3K3)	-0.134	-0.186	-0.065	-0.071	0.056	-0.162	0.196	0.136	-0.02	-0.043	-0.066	-0.021	0.008	0.01		0.095			-0.086	0.082
PARP16 isoform 3 (UniProt Q8N5Y8)	0.175	-0.038	-0.054	0.005	-0.009	0.046	0.198	-0.042	-0.087	-0.005	-0.029	-0.13	0.039	-0.056	-0.075	-0.097	0.011	-0.03	0.071	-0.008
PIK3CD (UniProt O00329)	-0.124	-0.106	0.055	0.003	0.08	-0.218	0.182	0.089	-0.019	-0.062	-0.016	0.029	-0.098	0.105		0.02			-0.018	
PBX2 (UniProt P40425)	0.082	-0.023	-0.141	-0.069	-0.022	-0.36		-0.046		-0.044	0.132	-0.055	0.115	0.102	-0.027	-0.114	-0.02	0	0.014	0.01
PPID (UniProt Q08752)	-0.137	-0.178	-0.069	0.051	0.044	-0.101	0.135	0.042	0.142	-0.052	0.041	0	0.056	-0.055	-0.009	0.093	0.112	-0.091	-0.041	0.039
PDE6D (UniProt O43924)	-0.074	0.035	-0.051	0.029	-0.102	-0.043		0.119		0.068	-0.036	0.101	-0.179	-0.092	-0.031		0.076	0.002		0.078
PGK2 (UniProt P07205)	-0.196	0.154	0.017	-0.041		0.037	-0.248	-0.131	-0.056	0.038	0.016	-0.003	-0.029	0.001	0.08	0.14	0.068	0.001	-0.093	0.041
PCID2 (UniProt Q5JVF3)	-0.164	-0.22	0.012	0.006	-0.033	-0.281	0.051	0.008	-0.036	-0.101	-0.136	-0.025	-0.07		0.087	0.009	0.039	-0.023	0.175	0.013
